# Experimental data: PubChem BioAssay AID463173 (ICCB-Longwood Screening Facility, Harvard Medical School, 2010)
# Hit rate of the full screen: of about 52,000 compounds, about 1,700 (3.3%) were called active. The list comes from a sample in which actives are over-represented; it also holds similar structures and randomly drawn compounds. A number with no mark means an inactive call. Rule as the data show it: active = survival mostly below about 52% (no sharp cut-off); inactive = mostly above about 56%.
# Test system: Wild type
# Test: S. aureus survival, RN4220 and DeltatarO strains – OD600, teichoic acid synthesis inhibitors, primary screen (AID 463173)
# Conditions: S. aureus RN4220 wild type/DeltatarO growth, OD600, 18 h, hits give low values, screened at 18.75 µg/mL (by protocol)
row,SMILES,survival
1,COc1ccc(C2(CNC(=O)C(=O)Nc3ccc(C)c(Cl)c3)CCCC2)cc1OC,83%
2,COCCCNc1ncnc2c1cnn2-c1ccc(F)cc1,82%
3,O=C(NCc1ccccc1Cl)c1ccc(Cn2c(SCc3ccccc3)nc3cccnc32)cc1,68%
4,Cc1ccc(CNC(=O)CN2C(=O)CCc3cc(S(=O)(=O)N4CCCCC4)ccc32)cc1,91%
5,CN1CCN(CCCNC(=O)c2cnn(-c3ccc(F)cc3)c2-n2cccc2)CC1,84%
6,COc1cccc(CNC(=O)c2cc(-c3ccc(Cl)cc3)n[nH]2)c1,136%
7,CCc1ccc2ncc3c(-c4ccc(C)cc4)nn(CC(=O)NCc4ccccc4)c3c2c1,65%
8,Cc1cc(C)n(-c2nc3ccccc3nc2N2CCN(c3cccc(C(F)(F)F)c3)CC2)n1,88%
9,COc1ccc(NC(=O)CSc2nc(-c3ccc(OC)c(OC)c3)[nH]c2-c2ccc(C)cc2)cc1,139%
10,Cc1ccc(Cl)cc1N1CCN(CCCNC(=O)Cn2ncc3c([nH]c4ccccc43)c2=O)CC1,99%
11,FC(F)(F)c1cccc(-c2nnn3c2nc(NC2CCCCC2)c2ccccc23)c1,28%
12,O=C(NCc1ccc2c(c1)CCN2C(=O)c1ccc(Cl)cc1)c1cccc(F)c1,55%
13,O=C(Cn1c(=O)n(CC2CCCO2)c(=O)c2ccccc21)Nc1cccc(Cl)c1 (stereo not given),82%
14,Cc1c(Cl)cccc1NC(=O)CCOc1ccccc1,145%
15,COc1ccc(S(=O)(=O)Nc2ccc(-c3cn4c(C)csc4n3)cc2)cc1,78%
16,CCc1ccc(NS(=O)(=O)c2ccc3[nH]cc(C(=O)NC4CCCC4)c(=O)c3c2)cc1,9% (active)
17,COc1ccccc1C(=O)CC1(O)C(=O)N(CC(N)=O)c2ccccc21 (stereo not given),65%
18,C=CCc1ccccc1OCCn1c(C2CC(=O)N(Cc3ccc(F)cc3)C2)nc2ccccc21 (stereo not given),-16% (active)
19,Cc1nc(-c2ccc(S(=O)(=O)NCc3ccc(F)cc3)cc2)co1,68%
20,Cc1ccc(NC(=O)CN2C(=O)C(c3ccccc3)=NC23CCCCC3)cc1C,89%
21,COc1ccccc1NC(=O)c1cnn(-c2ccccc2)c1-n1cccc1,99%
22,COCCCNC(=O)CSc1nc2c(sc3ccccc32)c(=O)n1CCc1ccccc1,64%
23,COCCCNC(=O)CN1C(=O)COc2ccc(S(=O)(=O)N3CCCCCC3)cc21,77%
24,Cc1ccc(Cl)cc1NC(=O)C1CCN(c2nnc(C)c3c(C)n(-c4ccccc4)nc23)CC1,71%
25,CC(=O)N1c2c(cc(Br)cc2S(=O)(=O)N2CCN(c3ccccc3)CC2)CC1C (stereo not given),98%

row,SMILES,survival
1,Cc1ccccc1CNC(=O)C(=O)NCC(c1ccco1)S(=O)(=O)c1ccccc1 (stereo not given),76%
2,O=C(NCCc1ccccc1Cl)C1CCN(c2nc3ccccc3nc2C(F)(F)F)CC1,10% (active)
3,COc1ccc(-c2c3c(=O)n(C)c(=O)n(C)c3c3n2-c2ccccc2NC3c2ccc(OC)cc2)cc1 (stereo not given),8% (active)
4,Cc1cccc(-c2nc(CN3CCCC(C(=O)N4CCN(c5cc(Cl)ccc5C)CC4)C3)c(C)o2)c1 (stereo not given),75%
5,COc1ccc(CCNC(=O)c2cc(-c3ccc(C)cc3)nc3n[nH]c(-c4ccc(F)cc4)c23)cc1OC,136%
6,CC1CCc2nc3ncn(Cc4ccccc4F)c(=O)c3cc2C1 (stereo not given),53%
7,CCc1ccccc1NC(=O)CN(c1cccc(C)c1C)S(C)(=O)=O,72%
8,CC(=O)Nc1ccc(NS(=O)(=O)c2c(C(=O)N3CCC(C)CC3)c(C)n(C)c2C)cc1,-3% (active)
9,CCC(CC)c1nn2c(=O)cc(COc3ccc(NC(=O)c4ccc(Cl)cc4)cc3)nc2s1,86%
10,OCCNc1nc2ccccc2n1CCOc1ccccc1,115%
11,CC(=O)c1cc2c(cc1N/C(=N/S(=O)(=O)c1ccc(Br)cc1)c1ccccc1)OCO2,69%
12,Cc1c(Cl)cccc1-n1ncc(C(=O)NC2CCCCC2)c1C1CCN(C(=O)OC(C)(C)C)CC1,75%
13,COc1ccc2cc(CNc3ccc(C)cc3)c(=O)n(CC(=O)Nc3cccc(Cl)c3C)c2c1,73%
14,O=C(NCc1ccccc1Cl)c1ccc(CSCc2cccc(F)c2)o1,-1% (active)
15,Cc1cccc(Nc2nc3nonc3nc2N/N=C\c2cccs2)c1C,96%
16,Nc1ccc2nc(SCCOc3ccccc3)sc2c1,108%
17,COc1cccc(Cc2nc3ccccc3nc2SCC(=O)Nc2cccc(C)c2)c1,128%
18,COc1cc(NC(=O)CSc2nc3ccccc3nc2Cc2ccccc2OC)cc(OC)c1,66%
19,COc1cc(C(=O)N(Cc2cccnc2)c2nc3cc(C)c(C)cc3s2)cc(OC)c1OC,22%
20,COc1ccc(OC)c(CNS(=O)(=O)c2c(C(=O)N3CCCCCC3)c(C)n(C)c2C)c1,135%
21,CC(=O)Nc1ccc(NC(=O)C(Cc2ccccc2)N2Cc3ccccc3C2=O)cc1 (stereo not given),72%
22,Cc1cccc(NC(=O)c2c(NC(=O)C(F)(F)F)sc3c2CCCCC3)c1,-3% (active)
23,CCCc1nn2c(=O)cc(COC(=O)c3ccc(NC(=O)COc4ccccc4)cc3)nc2s1,83%
24,Cc1ccc(-c2c(C(=O)N(C)Cc3ccccc3)oc(=O)c3ccccc23)cc1,11% (active)
25,C=Cc1ccc(Cn2c(=O)n(CC3CCC(C(=O)NC(C)C)CC3)c(=O)c3sccc32)cc1 (stereo not given),81%

row,SMILES,survival
1,CCOc1ccc(CCNC(=O)c2nn(-c3ccc(OC)c(Cl)c3)c(=O)c3c2c2ccccc2n3C)cc1OCC,88%
2,CCc1ccc(C(=O)NC2=NC(c3ccccc3F)CC(=O)N2)cc1 (stereo not given),166%
3,Cc1cccc2sc(N(Cc3cccnc3)C(=O)CCS(=O)(=O)c3ccccc3)nc12,82%
4,COc1ccc(CCNS(=O)(=O)c2cc(-c3onc(C)c3C)ccc2OC)cc1OC,-3% (active)
5,CCc1ccccc1N(C)C(=O)c1cc2c(s1)-c1c(C)cccc1OC2,69%
6,COCCCn1c(=N)c(C(=O)NCc2cccnc2)cc2c(=O)n3cccc(C)c3nc21,74%
7,Cc1ccc(S(=O)(=O)N2CCN(Cc3ccccc3Cl)CC2)cc1,19% (active)
8,COc1cc(NC(=O)c2noc3c2CC(C(C)(C)C)CC3)cc(OC)c1OC (stereo not given),68%
9,O=C(CSC1=Nc2ccccc2C2=NC(Cc3ccccc3)C(=O)N12)Nc1cccc(Cl)c1 (stereo not given),76%
10,CCSc1nc2ccccc2c(OCc2ccc(Cl)cc2)c1C(=O)OC,88%
11,CCOC(=O)c1c(NC(C)=O)sc2c1CCC2,104%
12,COc1ccc(Cn2ccc3nc(C)c(C(=O)Nc4ccc(F)cc4)cc3c2=O)cc1,-3% (active)
13,COc1ccc(CNC(=O)C(CC(C)C)N2Cc3ccccc3C2=O)cc1 (stereo not given),134%
14,Cc1ccc(OCCCn2c(CCNC(=O)C3CCCCC3)nc3ccccc32)c(C)c1,95%
15,Cc1c(Cl)cccc1NC(=O)Nc1ccc2snnc2c1,24% (active)
16,CCc1ccc(NC(=O)Cn2ncc3c(C)n(Cc4cccc(Cl)c4)c(C)c3c2=O)cc1,86%
17,COc1cccc(C(=O)NC2CCCC2)c1,103%
18,CSc1ncc(C(=O)N2CCN(c3ccc(Cl)cc3)CC2)c(C)n1,124%
19,CCc1ccc(-c2nc(CN3CCCC(C(=O)NCc4ccc(C)cc4)C3)c(C)o2)cc1 (stereo not given),88%
20,COc1ccc(CCNC(=O)c2cc3c(s2)-c2c(C)cccc2OC3)c(OC)c1,103%
21,Cc1nn2c(=O)cc(COC(=O)c3ccccc3NC(=O)C(C)C)nc2s1,74%
22,Cc1cccc(-c2nc3c4ccccc4nc(NCc4ccccc4Cl)n3n2)c1,163%
23,Nc1cccc(-c2cn3ccsc3n2)c1,55%
24,COc1cc(NC(=O)Nc2nnc(N3CCCCCC3)s2)cc(OC)c1,78%
25,Cc1ccc(CNC(=O)c2ccccc2NC(=O)c2nsc3ccccc23)cc1,75%

row,SMILES,survival
1,CN(C)c1ccc(C(CNS(=O)(=O)c2ccc(Cl)cc2)N2CCOCC2)cc1 (stereo not given),10% (active)
2,Cc1ccc(CSc2cn(CC(=O)N3CCCCC3)c3ccccc23)cc1,90%
3,COc1ccc(CNC(=O)C(C)Sc2nc(-c3ccccc3)cc(C(F)(F)F)n2)cc1 (stereo not given),149%
4,COc1ccc(/C=C/C(=O)Nc2ccc3nc4c(c(Nc5ccccc5OC)c3c2)CCCC4)cc1,93%
5,O=C1CCSC2(C(=O)N(Cc3ccc(F)cc3)c3ccccc32)N1c1cccc(F)c1 (stereo not given),74%
6,COc1ccccc1CCNC(=O)c1cc2ccccn2n1,152%
7,CCCS(=O)(=O)N1CCN(Cc2ccc(OC)c(OCC)c2)CC1,103%
8,COc1ccc(N2CCN(c3ccc(-c4nc(-c5ccccc5C)no4)cc3[N+](=O)[O-])CC2)cc1,88%
9,CCOC(=O)c1cnc2ccc(OCC)cc2c1Nc1cc(Cl)c(OC)cc1OC,60%
10,CCOC(=O)CC(NC(=O)Cn1nnc(-c2ccc(C(F)(F)F)cc2)n1)c1ccc(C)cc1 (stereo not given),87%
11,O=C(NC1CC(=O)N(c2ccccc2)C1)c1ccc(S(=O)(=O)N2CCCCC2)cc1 (stereo not given),-1% (active)
12,CN(C)c1ccc(C(CNS(=O)(=O)c2ccc(Br)cc2)N2CCCC2)cc1 (stereo not given),68%
13,COC(=O)c1ccc(Cn2nc(-c3ccc(C)cc3)ccc2=O)cc1,145%
14,COc1ccc(Nc2ncnc3c2cnn3-c2ccc(C)cc2)cc1Cl,133%
15,COc1cccc(C(=O)Nc2nc3nc(C)c(Cc4ccccc4)c(=O)n3[nH]2)c1,105%
16,COc1cc2cc(CN(Cc3ccc4c(c3)OCO4)C(=O)NCc3ccccc3)c(=O)[nH]c2cc1OC,117%
17,COc1cc(NC(=O)C2CCN(c3nc4ccccc4nc3C(F)(F)F)CC2)cc(OC)c1,78%
18,Cc1ccc(Cl)cc1N1CCN(C(=O)C2CCN(Cc3nc(-c4ccc(Cl)cc4)oc3C)CC2)CC1,-4% (active)
19,Cc1nn(C(=O)c2ccccc2F)c(C)c1S(=O)(=O)N1CCOCC1,66%
20,CC1CCCCN1CCCNC(=O)c1[nH]c2ccccc2c1Sc1ccc(Cl)cc1 (stereo not given),-1% (active)
21,Cc1nc2nc(NCc3ccc(Cl)cc3)[nH]n2c(=O)c1Cc1ccccc1,61%
22,Cc1ccc(S(=O)(=O)c2nc(-c3cccs3)oc2N2CCC(C)CC2)cc1,-10% (active)
23,COc1ccc(CNC(=O)Cc2c(C(=O)O)c(C)cn2C)cc1,83%
24,Cc1ccc(CN2c3ccccc3-c3nc(SCC(=O)NCCc4ccccc4)ncc3S2(=O)=O)cc1,14% (active)
25,COc1ccc(Cl)cc1NC(=O)Cn1nc(C(F)(F)F)c2c1CCC2,84%
